The text below walks through data of PubChem BioAssay (NCI).

Compounds without any hit were thinned out: in the full panel of roughly 83,000, 20% have a hit.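 Growth was measured after 48 h exposure to one concentration of compound in 96-well plates. Values under 10 count as active.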 The source made the active and inactive calls.

In one assay the test system is NCI/ADR-RES ovarian. In words: NCI-60 one-dose screen, 48 h (100 = growth as untreated, 0 = no growth, -100 = all killed). The settings on record: 10 µM unless noted.
With `COc1cccc(/C=C/[N+](=O)[O-])c1`, the growth is 92.6% (inactive).

As for `CC[C@H](C)[C@H](NC(=O)c1cccn1C)C(=O)N(C)[C@H](C[C@@H](OC(C)=O)c1nc(C(=O)N[C@@H](Cc2ccccc2)C[C@H](C)C(=O)OC)cs1)C(C)C`, the growth was 7.66% (active).

`[Cl][Hg][n]1c(-c2ccco2)nc2ccccc21`: the growth was 98.6% (inactive).

As for `COc1ccc2c(c1)c(-c1nc(-c3cn(C)c4ncccc34)cs1)cn2CCCCN1CCCCC1`, the growth is 5.12% (active).

In another assay the test system is T-47D breast. The description is as above. Particulars: 10 µM unless noted.
As for `Fc1c[c-]c(-c2ccccn2)c(F)c1.[CH3-].[Pt+2].c1ccc([PH+](c2ccccc2)c2ccccn2)cc1`, the growth was -7.66% (active). Same read-out and setting: in the case of `CC(=O)O[C@@H]1CC[C@]2(C)[C@H]3CC[C@]4(C)C(=O)CC[C@H]4[C@@H]3C[C@@H]3SC(N)=N[C@@]32C1` it was 65.8% (inactive); in that of `COc1cc2c(cc1OCc1ccccc1)C(CC(C)C)=[N+](C)CC2`, 58.4% (inactive); in that of `CC(C)=CCC[C@H](C(=O)O)[C@@H]1CC[C@]2(C)C3=C(CC[C@@]12C)[C@@]1(C)CC[C@H](O)C(C)(C)[C@@H]1CC3`, 92.5% (inactive). On the same count and under the same terms, for `CC(C)=CCc1c(O)c(C(=O)CC(C)C)c(O)c2c(-c3ccccc3)cc(=O)oc12` the value was 33.4% (inactive); for `Cc1ccc(C(Cc2ccccc2)NCCO)cc1` (centres undefined), 67.7% (inactive). Take `O=C(O)CNC(=O)C(Cl)(Cl)Cl`: the growth was 94.5% (inactive). Turning to `COC(=O)[C@@H](C)C[C@H](Cc1ccccc1)NC(=O)c1csc([C@@H](C[C@H](C(C)C)N(C)C(=O)[C@@H](NC(=O)[C@H]2CCCCN2C)c2ccc(F)cc2)OC(C)=O)n1`, the growth was 45.7% (inactive). Same read-out and setting: for `C[C@]12CC[C@H]3[C@@H](C[C@@H]4SC(Nc5ccccc5)=N[C@@]45CC(O)CC[C@]35C)[C@@H]1CCC2O` (some centres undefined) the value was 16.3% (inactive). As to `COc1ccc(/C=C\c2cc(OC)c(OC)c(OC)c2)cc1NC(=O)/C=C/c1cc(OC)c(OC)c(OC)c1`, the growth was 30% (inactive).

Regarding `O=C(N/N=C/c1ccc(N(CCCl)CCCl)cc1)c1cccc2ccccc12`, the growth is 73.3% (inactive). The same measure, in the same setting: for `CC(=O)O[C@H](C[C@H](C(C)C)N(C)C(=O)[C@@H](NC(=O)[C@H]1CCCCN1C)C(C)C)c1nc(C(=O)N[C@@H](Cc2ccccc2)C[C@H](C)C(=O)O)c(CCOCc2ccccc2)s1` the value was 62.4% (inactive). In the case of `COc1cc2c(cc1OCCCCn1c(-c3cccs3)nc3ccccc31)N=C[C@@H]1CCCN1C2=O`, the growth was 5.95% (active).

For `C1CCC2(CC1)OOCNCOO2`, the growth was 89.8% (inactive). Same read-out and setting: in the case of `COC1=CC(=O)O[C@@H](/C=C/c2ccc3c(c2)OCO3)C1` it was 93.2% (inactive); in that of `O=C(CC1(O)C(=O)Nc2ccc(Cl)cc21)c1ccc(C(=O)NCC2CCC3(CC2)OOC2(CCCCC2)OO3)cc1` (centres undefined), -24.7% (active). Same read-out and setting: for `C/C(=C\c1ccn(-c2ccc(N)cc2C(F)(F)F)n1)[C@@H]1C[C@@H]2O[C@]2(C)CCC[C@H](C)[C@H](O)[C@@H](C)C(=O)C(C)(C)[C@@H](O)CC(=O)O1` the value was 39.1% (inactive); for `O=NNc1ccccn1`, 97.3% (inactive). Same read-out and setting: in the case of `N#CC1(c2ccccc2)CCN(Cc2ccccc2)CC1` it was 100% (inactive); in that of `CN(C)CCCOc1ccc2c(c1)c(C(=O)C(=O)NCCO)cn2Cc1ccccc1`, 95.2% (inactive); in that of `CC12CCC=CC1CCC1C2CCC2(C)C(c3ccc(=O)oc3)CCC12O` (centres undefined), -13.6% (active). `CCCCOc1ccc(C(N)Cc2ccccc2)cc1` (centres undefined): the growth is 92.5% (inactive). Consider `CCC1CN1CCCCN1CC1CC` (centres undefined), for which the growth is 92.1% (inactive). As to `CC1(C)C(C(=O)c2cn(CCCCF)c3ccccc23)C1(C)C`, the growth was 78.6% (inactive). Regarding `Cc1cc(N(CCCl)CCCl)ccc1C=Nc1cccnc1`, the growth was 45.3% (inactive). Still for that read-out and setting: in the case of `COC(=O)[C@H](Cc1ccccc1)NC(=O)c1csc([C@@H](C[C@H](C(C)C)N(C)C(=O)[C@@H](NC(=O)[C@H]2CCCCN2C)C2CC2)OC(C)=O)n1` it was 28.3% (inactive); in that of `[Cl][Hg][c]1cc(Br)cc(Br)c1`, 27.5% (inactive). Same read-out and setting: for `COc1ccc2c(c1)c(-c1nc(-c3c[nH]c4ncccc34)cs1)cn2CCCCN1CCCCC1` the value was -55.5% (active).

On to `C=COC(=O)CCN1CC1`, for which the growth is 106% (inactive). Same read-out and setting: for `COC(=O)[C@@H](C)C[C@H](Cc1ccccc1)NC(=O)c1csc([C@@H](C[C@H](C(C)C)N(C)C(=O)[C@@H](NC(=O)[C@H]2CCCCN2C)C2CCCCC2)OC(C)=O)n1` the value was 39.1% (inactive).
